Values joined by “and” are separate entries in the source; they are usually repeats but may differ in a detail not shown here. Equal values may be shown once. In all, about 5,500 compounds went through this assay and about 2,000 (36%) were called active. About 18% were inconclusive and are not listed. Rule as the data show it: active = normalized growth mostly below about 0.91 (no sharp cut-off); inconclusive = no clear call, values can overlap the other calls; inactive = mostly above about 0.92. This is one part of the list.
Assay: chemical genetic growth profiling, strain panel (AID 1159580);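 also: tested at 20 µM; growth read once vehicle control cultures reached saturation at 30 °C; 1 = growth at the plate median or of vehicle wells; lower values mean less growth of the strain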
Details: S. cerevisiae deletion strains, growth OD
[1] = locus YAL040C, strain CLN3, stronger effect = lower value
[2] = locus YCL061C, strain MRC1 (second series), stronger effect = lower value
[3] = locus YDR150W, strain NUM1, stronger effect = lower value
[4] = locus YDR363W, strain ESC2, stronger effect = lower value
[5] = locus YER002W, strain NOP16, stronger effect = lower value
[6] = locus YGR078C, strain PAC10, stronger effect = lower value
[7] = locus YMR307W, strain GAS1, stronger effect = lower value
[8] = locus YNL153C, strain GIM3, stronger effect = lower value
[9] = locus YNL175C, strain NOP13, stronger effect = lower value
[10] = locus YNL197C, strain WHI3, stronger effect = lower value
[11] = locus YNL224C, strain SQS1, stronger effect = lower value
[12] = locus YOR083W, strain WHI5 (second series), stronger effect = lower value
[13] = locus YJR075W, strain HOC1, stronger effect = lower value

Measured: normalized growth

N[C@@H](CCC(=O)N[C@H](CSN=O)C(=O)NCC(=O)O)C(=O)O
inactive: [1] 1 | [2] 1.01 | [3] 1 | [4] 1.05 | [5] 1 | [6] 1.02 | [7] 0.996 | [8] 1.01 | [9] 1.01 | [10] 1 | [11] 1 | [12] 1.01 | locus YPL055C, strain LGE1, stronger effect = lower value 1.02 | locus YPL241C, strain CIN2, stronger effect = lower value 0.995

CCn1ccnc1CC1COc2ccccc2O1 (configuration not stated)
inactive: [1] 1.02 | [2] 1 | [3] 1 | [4] 0.993 | [5] 1.01 | locus YGR229C, strain SMI1, stronger effect = lower value 0.993 | [13] 1 | [7] 0.996 | locus YNL128W, strain TEP1, stronger effect = lower value 1.01 | [9] 0.997 | [10] 0.996 | [11] 1.01 | [12] 1.07

COc1c2c(cc3c1OCO3)CCN(C)C2
inactive: locus YAL021C, strain ccr4, stronger effect = lower value 0.987 | locus YAL026C, strain drs2, stronger effect = lower value 1.01 | locus YAL030W, strain snc1, stronger effect = lower value 1.01 | locus YBL061C, strain skt5, stronger effect = lower value 1.02 | locus YBR009C, strain hhf1, stronger effect = lower value 1.02 | locus YBR021W, strain FUR4, stronger effect = lower value 0.988 | locus YBR023C, strain chs3, stronger effect = lower value 1.01 | locus YBR171W, strain sec66, stronger effect = lower value 1.03 | locus YBR229C, strain ROT2, stronger effect = lower value 1.01 | locus YBR231C, strain swc5, stronger effect = lower value 1.01 | locus YBR279W, strain paf1, stronger effect = lower value 1 | locus YCL011C, strain gbp2, stronger effect = lower value 1.01 | locus YCL016C, strain dcc1, stronger effect = lower value 1.01 | locus YCL029C, strain bik1, stronger effect = lower value 1 | locus YCL061C, strain MRC1, stronger effect = lower value 1.02 | locus YCL069W, strain vba3, stronger effect = lower value 1 | locus YCR088W, strain abp1, stronger effect = lower value 1.01 | locus YDL005C, strain med2, stronger effect = lower value 1.02 | locus YDL035C, strain GPR1, stronger effect = lower value 1.02 | locus YDL040C, strain nat1, stronger effect = lower value 0.996 | locus YDL074C, strain BRE1, stronger effect = lower value 1.01 | locus YDL101C, strain DUN1, stronger effect = lower value 1.02 | locus YDL185W, strain tfp1, stronger effect = lower value 0.995 | locus YDL192W, strain arf1, stronger effect = lower value 1.01 | locus YDR001C, strain nth1, stronger effect = lower value 1.01 | locus YDR069C, strain doa4, stronger effect = lower value 1.02 | locus YDR101C, strain arx1, stronger effect = lower value 1 | locus YDR137W, strain rgp1, stronger effect = lower value 1.01 | locus YDR159W, strain sac3, stronger effect = lower value 1.01 | locus YDR162C, strain NBP2, stronger effect = lower value 1.01 | locus YDR195W, strain ref2 0.999 | locus YDR297W, strain sur2, stronger effect = lower value 0.999 | locus YDR318W, strain mcm21, stronger effect = lower value 1 | locus YDR334W, strain swr1, stronger effect = lower value 1.02 | locus YDR335W, strain msn5, stronger effect = lower value 0.998 | locus YDR388W, stronger effect = lower value 1 | locus YDR392W, strain spt3, stronger effect = lower value 0.991 | locus YDR502C, strain sam2, stronger effect = lower value 1 | locus YEL003W, strain gim4, stronger effect = lower value 1.01 | locus YEL037C, strain rad23, stronger effect = lower value 1 | locus YEL061C, strain CIN8 (second series), stronger effect = lower value 1 | locus YEL061C, strain CIN8, stronger effect = lower value 1.01 | locus YER015W, strain faa2, stronger effect = lower value 1.01 | locus YER016W, strain bim1, stronger effect = lower value 1.02 | locus YER110C, stronger effect = lower value 0.996 | locus YER111C, strain swi4, stronger effect = lower value 1.01 | locus YER155C, strain BEM2 (second series), stronger effect = lower value 1.02 | locus YER155C, strain BEM2, stronger effect = lower value 1.01 | locus YER167W, strain BCK2, stronger effect = lower value 1 | locus YFR010W, strain ubp6, stronger effect = lower value 1.02 | locus YGL078C, strain dbp3, stronger effect = lower value 1 | locus YGL086W, strain mad1, stronger effect = lower value 1.02 | locus YGL167C, strain pmr1, stronger effect = lower value 1.02 | locus YGL173C, strain kem1, stronger effect = lower value 1.02 | locus YGL227W, strain vid30, stronger effect = lower value 1.01 | locus YGL240W, strain doc1, stronger effect = lower value 1.02 | locus YGL248W, strain PDE1, stronger effect = lower value 1.01 | locus YGL253W, strain hxk2, stronger effect = lower value 1.01 | [6] 1.01 | locus YGR135W, strain pre9, stronger effect = lower value 0.992 | locus YGR252W, strain gcn5, stronger effect = lower value 0.986 | locus YHR013C, strain ard1, stronger effect = lower value 1.01 | locus YHR027C, strain rpn1, stronger effect = lower value 1.02 | locus YHR030C, strain SLT2, stronger effect = lower value 1 and 1.06 | locus YHR079C, strain IRE1 (second series), stronger effect = lower value 1.02 | locus YHR079C, strain IRE1, stronger effect = lower value 1.05 | locus YHR094C, strain hxt1, stronger effect = lower value 0.994 | locus YHR129C, strain ARP1, stronger effect = lower value 1 | locus YHR142W, strain chs7, stronger effect = lower value 0.991 | locus YHR200W, strain rpn10, stronger effect = lower value 0.975 | locus YIL066C, strain RNR3, stronger effect = lower value 1.01 | locus YIL073C, strain SPO22, stronger effect = lower value 1.01 | locus YIL125W, strain kgd1, stronger effect = lower value 1 | locus YIR030C, strain dcg1, stronger effect = lower value 0.997 | locus YJL092W, strain hpr5, stronger effect = lower value 1.01 | locus YJL095W, strain BCK1 (second series), stronger effect = lower value 1.01 | locus YJL095W, strain BCK1, stronger effect = lower value 0.996 and 1.04 | locus YJL115W, strain asf1, stronger effect = lower value 1.01 | locus YJL129C, strain trk1, stronger effect = lower value 1.03 | locus YJL134W, strain LCB3, stronger effect = lower value 0.998 | locus YJL154C, strain vps35, stronger effect = lower value 0.998 | locus YJL164C, strain tpk1, stronger effect = lower value 0.992 | locus YJL166W, strain qcr8, stronger effect = lower value 0.999 | locus YJL168C, strain set2, stronger effect = lower value 1 | locus YJL187C, strain SWE1 (second series), stronger effect = lower value 1.01 | locus YJL187C, strain SWE1, stronger effect = lower value 1.01 | locus YJR043C, strain POL32, stronger effect = lower value 1.02 | locus YJR066W, strain TOR1, stronger effect = lower value 0.976 | [13] 1.01 | locus YKL009W, strain mrt4, stronger effect = lower value 1.02 | locus YKL068W, stronger effect = lower value 0.992 | locus YKL085W, strain MDH1 (second series), stronger effect = lower value 0.999 | locus YKL085W, strain MDH1, stronger effect = lower value 0.999 | locus YKL160W, strain elf1, stronger effect = lower value 0.992 | locus YKL190W, strain CNB1, stronger effect = lower value 1.01 | locus YKR001C, strain vps1, stronger effect = lower value 0.964 | locus YKR026C, strain gcn3, stronger effect = lower value 1.01 | locus YKR091W, strain srl3, stronger effect = lower value 0.998 | locus YLL001W, strain dnm1, stronger effect = lower value 0.991 | locus YLL026W, stronger effect = lower value 1.01 | locus YLL041C, strain sdh2, stronger effect = lower value 1.01 | locus YLR027C, strain aat2, stronger effect = lower value 1.02 | locus YLR039C, strain RIC1, stronger effect = lower value 1.02 | locus YLR058C, strain SHM2, stronger effect = lower value 1.01 | locus YLR102C, strain apc9, stronger effect = lower value 0.997 | locus YLR113W, strain HOG1, stronger effect = lower value 1.04 | locus YLR221C, strain rsa3, stronger effect = lower value 1.03 | locus YLR258W, strain gsy2, stronger effect = lower value 0.999 | locus YLR262C, strain YPT6 (second series), stronger effect = lower value 0.987 | locus YLR262C, strain YPT6, stronger effect = lower value 1.01 | locus YLR268W, strain sec22, stronger effect = lower value 1.01 | locus YLR320W, strain mms22, stronger effect = lower value 1.02 | locus YLR330W, strain CHS5, stronger effect = lower value 1.01 | locus YLR342W, strain FKS1 (second series), stronger effect = lower value 1.01 | locus YLR342W, strain FKS1, stronger effect = lower value 1 | locus YLR357W, strain rsc2, stronger effect = lower value 1.01 | locus YLR370C, strain arc18, stronger effect = lower value 1.01 | locus YLR371W, strain rom2, stronger effect = lower value 1 | locus YLR384C, strain iki3, stronger effect = lower value 1.02 | locus YLR418C, strain cdc73, stronger effect = lower value 0.957 | locus YML016C, strain PPZ1, stronger effect = lower value 0.986 | locus YML032C, strain rad52, stronger effect = lower value 0.982 | locus YML120C, strain ndi1, stronger effect = lower value 1 | locus YML124C, strain tub3, stronger effect = lower value 0.99 | locus YMR058W, strain fet3, stronger effect = lower value 1.02 | locus YMR078C, strain ctf18, stronger effect = lower value 0.996 | locus YMR125W, strain sto1, stronger effect = lower value 1 | locus YMR129W, stronger effect = lower value 1.01 | locus YMR205C, strain PFK2, stronger effect = lower value 0.996 | locus YMR223W, strain ubp8, stronger effect = lower value 0.992 | locus YMR231W, strain pep5, stronger effect = lower value 0.987 | locus YMR263W, strain SAP30, stronger effect = lower value 1.02 | [7] 1.02 | locus YNL067W, strain RPL9B, stronger effect = lower value 1.01 | locus YNL071W, strain lat1, stronger effect = lower value 1 | [8] 1 | locus YNL183C, strain NPR1, stronger effect = lower value 0.985 | locus YNL209W, strain ssb2, stronger effect = lower value 1 | locus YNL233W, strain BNI4, stronger effect = lower value 1.01 | locus YNL248C, strain rpa49, stronger effect = lower value 1.02 | locus YNL250W, strain rad50, stronger effect = lower value 0.993 | locus YNL271C, strain bni1, stronger effect = lower value 1.01 | locus YNL298W, strain CLA4, stronger effect = lower value 0.984 | locus YNL307C, strain MCK1, stronger effect = lower value 1 | locus YNL322C, strain KRE1 (second series), stronger effect = lower value 1.02 | locus YNL322C, strain KRE1, stronger effect = lower value 1.01 | locus YNR049C, strain mso1, stronger effect = lower value 1.01 | locus YNR052C, strain pop2, stronger effect = lower value 1.01 | locus YOL012C, strain htz1 0.662 | locus YOL147C, strain pex11, stronger effect = lower value 0.979 | locus YOR001W, strain rrp6, stronger effect = lower value 1.04 | locus YOR061W, strain CKA2, stronger effect = lower value 1.01 | locus YOR069W, strain VPS5, stronger effect = lower value 1.01 | locus YOR070C, strain gyp1, stronger effect = lower value 1.02 | locus YOR080W, strain dia2, stronger effect = lower value 1.01 | locus YOR083W, strain WHI5, stronger effect = lower value 0.991 | locus YOR106W, strain vam3, stronger effect = lower value 1.02 | locus YOR136W, strain idh2, stronger effect = lower value 1.02 | locus YOR144C, strain elg1, stronger effect = lower value 0.985 | locus YOR184W, strain ser1, stronger effect = lower value 1.04 | locus YOR231W, strain MKK1, stronger effect = lower value 1.04 | locus YOR265W, strain rbl2, stronger effect = lower value 1.01 | locus YOR270C, strain vph1, stronger effect = lower value 1.01 | locus YOR290C, strain snf2, stronger effect = lower value 0.981 | locus YOR316C, strain cot1, stronger effect = lower value 0.991 | locus YPL051W, strain arl3, stronger effect = lower value 1.01 | locus YPL078C, strain atp4, stronger effect = lower value 0.981 | locus YPL106C, strain sse1, stronger effect = lower value 0.996 | locus YPL240C, strain hsp82, stronger effect = lower value 1.01 | locus YPL256C, strain CLN2, stronger effect = lower value 1.06 | locus YPR119W, strain clb2, stronger effect = lower value 1 | locus YPR141C, strain kar3, stronger effect = lower value 0.991 | locus YPR163C, strain tif3, stronger effect = lower value 0.995 | locus YPR167C, strain met16, stronger effect = lower value 0.996 | strain wtn01, stronger effect = lower value 0.997
